Test results reported in PubChem BioAssay (NCI).
Compounds without any hit were thinned out: in the full panel of roughly 79,000, 15% have a hit. Values without a mark were called inactive. Activity calls are given as the source filed them. Rule as the data show it: active = growth inhibition above about 70%; inactive = the rest.

Legend:
[1] = NCI Yeast Anticancer Drug Screen. Data for the rad50 strain (AID 155);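 also: 0% = growth of vehicle-only cultures of the same strain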; settings: S. cerevisiae rad50 strain growth inhibition, hits give high values
Outline: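 Cells are treated with compound, grown, and their growth is then scored against vehicle-only cultures of the same repair-deficient yeast strain.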

[2] = NCI Yeast Anticancer Drug Screen. Data for the mec2-1 strain (AID 157); settings: S. cerevisiae mec2-1 strain, hits give high values
Outline: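 Each compound was tested on mec2-1 yeast, a strain altered in DNA damage repair or cell cycle control. Growth inhibition is reported relative to vehicle.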

[3] = NCI Yeast Anticancer Drug Screen. Data for the sgs1 mgt1 strain (AID 161);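 also: 0% = growth of cultures given vehicle only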; settings: S. cerevisiae sgs1 mgt1 strain, hits give high values
Outline: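 Mutant yeast exposed to compound; growth scored against vehicle-only wells.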

[4] = NCI Yeast Anticancer Drug Screen. Data for the cln2 rad14 strain (AID 165);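 also: 0% = growth equal to vehicle treated cultures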; settings: S. cerevisiae cln2 rad14 strain, hits give high values
Outline: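 Test compounds were added to cln2 rad14 yeast cultures; inhibition of growth was then determined by comparison with vehicle treatment.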

[5] = NCI Yeast Anticancer Drug Screen. Data for the bub3 strain (AID 167); settings: S. cerevisiae bub3 mutant strain, hits give high values
Outline: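 Part of a panel of yeast mutants defective in DNA damage repair or cell cycle regulation. Each strain is grown with compound, and inhibition is calculated relative to solvent-treated cultures.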

[6] = NCI Yeast Anticancer Drug Screen. Data for the mlh1 rad18 strain (AID 175); settings: S. cerevisiae mlh1 rad18 strain growth inhibition, hits give high values
Outline: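 Inhibition values reflect reduced growth of mutant yeast versus vehicle-treated controls following compound exposure; the mutations affect DNA damage repair.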

[7] = at 5.0 µM (retest, dose inferred, filed as 0.5)
[8] = at 50.0 µM (retest, dose inferred, filed as 5.0)

| SMILES | growth inhibition [1, 7] | growth inhibition [1, 8] | growth inhibition ([1]; at 50.0 µM) | growth inhibition [2, 7] | growth inhibition [2, 8] | growth inhibition ([2]; at 50.0 µM) | growth inhibition [3, 7] | growth inhibition [3, 8] | growth inhibition ([3]; at 50.0 µM) | growth inhibition [4, 7] | growth inhibition [4, 8] | growth inhibition ([4]; at 50.0 µM) | growth inhibition [5, 7] | growth inhibition [5, 8] | growth inhibition ([5]; at 50.0 µM) | growth inhibition [6, 7] | growth inhibition [6, 8] | growth inhibition ([6]; at 50.0 µM) |
| --- | --- | --- | --- | --- | --- | --- | --- | --- | --- | --- | --- | --- | --- | --- | --- | --- | --- | --- |
| c1ccc(COc2ccc(C[P+](c3ccccc3)(c3ccccc3)c3ccccc3)cc2)cc1 | 97% (active) | 100% (active) | 99.3% (active) | 98% (active) | 100% (active) | 99.5% (active) | 99% (active) | 100% (active) | 99.7% (active) | 98% (active) | 98% (active) | 99.6% (active) | 99% (active) | 99% (active) | 99.5% (active) | 99% (active) | 99% (active) | 99.3% (active) |
| NNc1nc(Nc2ccccc2)nc(Nc2ccccc2)n1 | -8% | 93% (active) | 51.9% | -5% | 10% | 42% | -9% | 56% | 45.5% | -9% | 52% | 37.5% | -4% | 44% | 48.5% | -2% | 51% | 41.6% |
| Cc1c2cnccc2c(C)c2c1c1ccccc1n2CCOC(=O)c1ccccc1 | 9% | 94% (active) | 96.4% (active) | -4% | 78% (active) | 87.8% (active) | 1% | 81% (active) | 89.7% (active) | 39% | 82% (active) | 75.2% (active) | 8% | 87% (active) | 90.3% (active) | 10% | 87% (active) | 91.5% (active) |
| CN=S(=O)(OCCCCCCCCCOS(=O)(=NC)c1ccc(C)cc1)c1ccc(C)cc1 (configuration not stated) | 17% | 12% | 42.5% | 14% | 6% | 70% (active) | 16% | 15% | 19.7% | 29% | -1% | -5.85% | 20% | 20% | -35.3% | 18% | 11% | -80.8% |
| O=C1OC(=O)C2C=CC=CC12 (configuration not stated) | 2% | -5% | 50% | -1% | -9% | -8.45% | 2% | 4% | -7.9% | -1% | -6% | -74.8% | -3% | 2% | 6.15% | 14% | 2% | -12.2% |
| O=[N+]([O-])CCc1ccco1 | 3% | 0% | 74.8% (active) | 1% | -1% | 73.2% (active) | 2% | 2% | 47.4% | 3% | 0% | 56.2% | 4% | -4% | 95.2% (active) | 0% | -1% | 44.1% |
| CC(=O)C(C(=N)C#N)C(=O)Nc1ccccc1 (configuration not stated) | 1% | 10% | -6.9% | 2% | -12% | -34.5% | -8% | 7% | -22.7% | -14% | -2% | 33.6% | 6% | -2% | -44% | 0% | 6% | -15.2% |
| O=C(C(/C=N/C(=S)NCc1ccccc1)=C(/O)c1ccccc1)c1ccccc1 | 6% | 86% (active) | 98.8% (active) | -1% | 69% | 98% (active) | 3% | 61% | 98.2% (active) | -9% | 87% (active) | 97.7% (active) | 2% | 97% (active) | 98.3% (active) | 12% | 71% (active) | 98.7% (active) |
| CC1=C(C)C(N2CCOCC2)CS(=O)(=O)O1 (configuration not stated) | 4% | 0% | 6.15% | 1% | -3% | -14.4% | 5% | 0% | -2.3% | 3% | -1% | 16.4% | -2% | -1% | 1.35% | 19% | 17% | -3.95% |
